PubChem BioAssay (EPA / NIEHS)
Activity calls are given as the source filed them. Rule for the calls: active = hit-call score of the fitted dose curve at least 0.9, where 1 is the maximum; inactive = score below 0.9.

Experiments:
[1] = read-out: Tissue Factor, F3 (gene 2152); test: BSK_CASM3C_TissueFactor: BioMAP Diversity Plus: CASM3C Assay for Tissue Factor Biomarker Activity (AID 2283052); settings: primary human coronary artery smooth muscle cells; actives raise or lower the signal;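 note: cell surface tissue factor protein level read by ELISA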
[2] = read-out: Interferon-gamma inducible Protein 10 (IP10), CXCL10 (gene 3627); test: BSK_hDFCGF_IP10: BioMAP Diversity Plus: hDFCGF Assay for Interferon-gamma inducible Protein 10 (IP10) Biomarker Activity (AID 2283053); settings: primary human foreskin fibroblasts; actives raise or lower the signal
Method in brief: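 Primary foreskin fibroblasts, human; 24 h compound exposure; IP-10 by ELISA; bidirectional fit vs DMSO.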

[3] = read-out: Urokinase-type plasminogen activator receptor (uPAR), PLAUR (gene 5329); test: BSK_CASM3C_uPAR: BioMAP Diversity Plus: CASM3C Assay for Urokinase-type plasminogen activator receptor (uPAR) Biomarker Activity (AID 2283054); settings: primary human coronary artery smooth muscle cells; actives raise or lower the signal;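 note: cell-surface uPAR protein level quantified by ELISA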
[4] = read-out: Vascular cell adhesion molecule 1 (VCAM1), VCAM1 (gene 7412); test: BSK_CASM3C_VCAM1: BioMAP Diversity Plus: CASM3C Assay for Vascular cell adhesion molecule 1 (VCAM1) Biomarker Activity (AID 2283055); settings: primary human coronary artery smooth muscle cells; actives raise or lower the signal;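 note: VCAM-1 protein level quantified by ELISA on the cells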
[5] = read-out: Epidermal growth factor receptor (EGFR), EGFR (gene 1956); test: BSK_hDFCGF_EGFR: BioMAP Diversity Plus: hDFCGF Assay for Epidermal growth factor receptor (EGFR) Biomarker Activity (AID 2283057); settings: primary human foreskin fibroblasts; actives raise or lower the signal
Method in brief: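 hDFCGF system, primary human foreskin fibroblasts; compound 24 h; EGFR measured by ELISA; DMSO = negative control/baseline; bidirectional fitting.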

[6] = read-out: Interleukin-8 (IL8), CXCL8 (gene 3576); test: BSK_hDFCGF_IL8: BioMAP Diversity Plus: hDFCGF Assay for Interleukin-8 (IL8) Biomarker Activity (AID 2283058); settings: primary human foreskin fibroblasts; actives raise or lower the signal
Method in brief: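 Primary human foreskin fibroblasts (hDFCGF system) dosed with chemical; IL-8 measured by ELISA 24 hours later. Bidirectional curve fitting relative to DMSO baseline; cytotoxicity tracked in parallel cultures by SRB total protein staining.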

[7] = read-out: Macrophage colony-stimulating factor (MCSF), CSF1 (gene 1435); test: BSK_hDFCGF_MCSF: BioMAP Diversity Plus: hDFCGF Assay for Macrophage colony-stimulating factor (MCSF) Biomarker Activity (AID 2283060); settings: primary human foreskin fibroblasts; actives raise or lower the signal
Method in brief: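 Human foreskin fibroblast primary cultures; M-CSF measured by ELISA 24 hours after chemical dosing. Bidirectional fitting relative to DMSO, with overt cytotoxicity tracked by parallel SRB total-protein staining (0.1% SRB, 10% TCA fixation, 560 nm).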

[8] = BSK_hDFCGF_SRB: Viability Assessment in the BioMAP Diversity Plus: hDFCGF Assay (AID 2283061); settings: primary human foreskin fibroblasts;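 note: cells exposed to compound for 24 h before the read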
Method in brief: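 Human foreskin fibroblasts in 96-well plates were treated 24 h. Total protein was measured by 0.1% SRB staining after 10% TCA fixation, read at 560 nm. Data were fitted bidirectionally against DMSO.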

[9] = read-out: TIMP metallopeptidase inhibitor 1 (TIMP1), TIMP1 (gene 7076); test: BSK_hDFCGF_TIMP1: BioMAP Diversity Plus: hDFCGF Assay for TIMP metallopeptidase inhibitor 1 (TIMP1) Biomarker Activity (AID 2283062); settings: primary human foreskin fibroblasts; actives raise or lower the signal
Method in brief: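 Human foreskin fibroblast primary cultures dosed for 24 h; secreted/surface TIMP-1 quantified by ELISA. Bidirectional curve fitting against DMSO baseline; cytotoxicity tracked in parallel cultures by SRB total-protein staining.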

[10] = read-out: Monokine induced gamma interferon (MIG), CXCL9 (gene 4283); test: BSK_hDFCGF_MIG: BioMAP Diversity Plus: hDFCGF Assay for Monokine induced gamma interferon (MIG) Biomarker Activity (AID 2283063); settings: primary human foreskin fibroblasts; actives raise or lower the signal
Method in brief: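 MIG/CXCL9 measured by ELISA 24 h after dosing primary human skin fibroblasts. Activity fitted in both directions against DMSO controls. Cytotoxicity was checked in parallel cultures by SRB staining read at 560 nm.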

[11] = read-out: Matrix Metallopeptidase 1 (MMP1), MMP1 (gene 4312); test: BSK_hDFCGF_MMP1: BioMAP Diversity Plus: hDFCGF Assay for Matrix Metallopeptidase 1 (MMP1) Biomarker Activity (AID 2283064); settings: primary human foreskin fibroblasts; actives raise or lower the signal
Method in brief: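 Primary human foreskin fibroblasts in the hDFCGF system were dosed with test chemical, and MMP1 was measured by ELISA 24 h later. Values come from bidirectional curve fitting against the DMSO baseline.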

[12] = read-out: Vascular cell adhesion molecule 1 (VCAM1), VCAM1 (gene 7412); test: BSK_hDFCGF_VCAM1: BioMAP Diversity Plus: hDFCGF Assay for Vascular cell adhesion molecule 1 (VCAM1) Biomarker Activity (AID 2283065); settings: primary human foreskin fibroblasts; actives raise or lower the signal;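 for AC50: VCAM-1 protein level quantified by ELISA after 24 h chemical exposure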
Method in brief: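 Human foreskin fibroblast primary cells dosed with chemical, VCAM-1 measured by ELISA at 24 h. Bidirectional curve fitting relative to DMSO as negative control/baseline.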

[13] = read-out: Plasminogen activator inhibitor-1 (PAI1), SERPINE1 (gene 5054); test: BSK_hDFCGF_PAI1: BioMAP Diversity Plus: hDFCGF Assay for Plasminogen activator inhibitor-1 (PAI1) Biomarker Activity (AID 2283066); settings: primary human foreskin fibroblasts; actives raise or lower the signal
Method in brief: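 Primary dermal fibroblasts (human foreskin), hDFCGF system; compound 24 h; PAI-1 by ELISA; bidirectional fit vs DMSO control.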

[14] = read-out: Intercellular Adhesion Molecule 1 (ICAM1), ICAM1 (gene 3383); test: BSK_KF3CT_ICAM1: BioMAP Diversity Plus: KF3CT Assay for Intercellular Adhesion Molecule 1 (ICAM1) Biomarker Activity (AID 2283067); settings: primary human keratinocytes with fibroblasts; actives raise or lower the signal
Method in brief: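 Human keratinocyte–foreskin fibroblast co-culture was treated for 24 h. Cell-surface ICAM-1 was quantified by ELISA, fitted bidirectionally relative to DMSO. Cytotoxicity was checked in parallel cultures by SRB total-protein staining.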

[15] = read-out: Interferon-gamma inducible Protein 10 (IP10), CXCL10 (gene 3627); test: BSK_KF3CT_IP10: BioMAP Diversity Plus: KF3CT Assay for Interferon-gamma inducible Protein 10 (IP10) Biomarker Activity (AID 2283068); settings: primary human keratinocytes with fibroblasts; actives raise or lower the signal
Method in brief: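 In a primary skin co-culture of keratinocytes and fibroblasts, IP-10 is quantified by ELISA at 24 h after dosing. SRB staining of parallel wells monitors overt toxicity. Curves are fitted both directions against DMSO.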

[16] = BSK_KF3CT_SRB: Viability Assessment in the BioMAP Diversity Plus: KF3CT Assay (AID 2283069); settings: primary human keratinocytes with fibroblasts;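 note: total protein by sulforhodamine B staining as a cytotoxicity measure; read 24 h after compound addition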
Method in brief: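 Human primary keratinocyte plus foreskin fibroblast co-culture exposed to chemicals for 24 h. Total protein measured by 0.1% sulforhodamine B staining after 10% TCA fixation, read at 560 nm; bidirectional fitting versus DMSO baseline.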

[17] = read-out: Interleukin-1 alpha (IL1a), IL1A (gene 3552); test: BSK_KF3CT_IL1a: BioMAP Diversity Plus: KF3CT Assay for Interleukin-1 alpha (IL1a) Biomarker Activity (AID 2283070); settings: primary human keratinocytes with fibroblasts; actives raise or lower the signal
Method in brief: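 Human keratinocyte plus foreskin fibroblast primary co-culture, sampled 24 h after chemical dosing. IL-1a measured by ELISA; responses fitted bidirectionally against DMSO baseline (negative control), so gain or loss of signal both count.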

[18] = read-out: TIMP metallopeptidase inhibitor 2 (TIMP2), TIMP2 (gene 7077); test: BSK_KF3CT_TIMP2: BioMAP Diversity Plus: KF3CT Assay for TIMP metallopeptidase inhibitor 2 (TIMP2) Biomarker Activity (AID 2283071); settings: primary human keratinocytes with fibroblasts; actives raise or lower the signal
Method in brief: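 Cells: human keratinocytes co-cultured with foreskin fibroblasts. Treat with chemical, 24 h. Measure TIMP-2 by ELISA; fit curves bidirectionally vs DMSO baseline.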

[19] = BSK_hDFCGF_Proliferation: Cell Proliferation Assessment in the BioMAP Diversity Plus: hDFCGF Assay (AID 2283059); settings: primary human foreskin fibroblasts;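 note: curves fitted for both rise and fall of signal versus DMSO baseline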
Method in brief: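 Primary human foreskin fibroblasts, sub-confluent; […]; 10% TCA fix, 0.1% SRB stain, A560 total protein. Gain/loss fitted bidirectionally vs DMSO control.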

Measured: AC50

Cc1nn(C)c(Oc2ccccc2)c1C=NOCc1ccc(C(=O)OC(C)(C)C)cc1
inactive: [1] | [3] | [4] | [6] | [9] | [10] | [14] | [16] | [17] | [18]
active: [2] 27.9 µM | [5] 3.95 µM | [7] 18.8 µM | [8] 15.4 µM | [11] 34.5 µM | [12] 13.9 µM | [13] 24.2 µM | [15] 13 µM

CCOC(=O)[C@H](C)Oc1ccc(Oc2nc3ccc(Cl)cc3o2)cc1
inactive: [1] | [2] | [3] | [4] | [5] | [6] | [7] | [9] | [10] | [11] | [12] | [13] | [14] | [16] | [17] | [18]
active: [8] 0.508 µM | [15] 25.3 µM

CCOC(=O)C(C)Oc1ccc(Oc2cnc3cc(Cl)ccc3n2)cc1 (configuration not stated)
inactive: [1] | [2] | [3] | [5] | [6] | [7] | [8] | [9] | [10] | [11] | [12] | [13] | [14] | [15] | [16] | [17] | [18]

CCCOC(=O)c1ccc(C(=O)OCCC)nc1
inactive: [1] | [2] | [3] | [4] | [5] | [6] | [7] | [8] | [9] | [10] | [11] | [12] | [13] | [14] | [15] | [16] | [17] | [18]

CSC(=O)c1cccc2nnsc12
inactive: [1] | [2] | [3] | [4] | [5] | [6] | [7] | [8] | [9] | [10] | [11] | [12] | [13] | [14] | [15] | [16] | [17] | [18]

CCN(Cc1c(F)cccc1Cl)c1c([N+](=O)[O-])cc(C(F)(F)F)cc1[N+](=O)[O-]
inactive: [1] | [4] | [5] | [6] | [7] | [8] | [9] | [12] | [13] | [14] | [16] | [18]
active: [2] 30.6 µM | [3] 13.2 µM | [10] 20 µM | [11] 9.24 µM | [15] 2.54 µM | [17] 8.48 µM

c1ccc2[nH]c(-c3cscn3)nc2c1
inactive: [1] | [2] | [3] | [4] | [5] | [6] | [7] | [8] | [9] | [10] | [11] | [12] | [13] | [14] | [15] | [16] | [17] | [18]

C#CCOC(=O)[C@@H](C)Oc1ccc(Oc2ncc(Cl)cc2F)cc1
inactive: [1] | [2] | [3] | [4] | [5] | [6] | [7] | [8] | [9] | [10] | [11] | [12] | [13] | [14] | [15] | [16] | [17] | [18]

CCOC(=O)NCCOc1ccc(Oc2ccccc2)cc1
active: [19] 24.7 µM | [7] 23.1 µM
inactive: [1] | [2] | [3] | [4] | [5] | [6] | [8] | [9] | [10] | [11] | [12] | [13] | [14] | [15] | [16] | [17] | [18]
